# Assay results from the supplement of paper PMC10681739.
# Tests used:
# ETS1 [1] = biological target: T1, ETS1 (UniProt P14921); assay: ETS1 binding intensity (PBM fluorescence), ETS1 alone (arbitrary fluorescence units); higher = stronger binding; details: ETS1 concentration 1 nM; RUNX1 concentration 0 nM
# T1 sequence: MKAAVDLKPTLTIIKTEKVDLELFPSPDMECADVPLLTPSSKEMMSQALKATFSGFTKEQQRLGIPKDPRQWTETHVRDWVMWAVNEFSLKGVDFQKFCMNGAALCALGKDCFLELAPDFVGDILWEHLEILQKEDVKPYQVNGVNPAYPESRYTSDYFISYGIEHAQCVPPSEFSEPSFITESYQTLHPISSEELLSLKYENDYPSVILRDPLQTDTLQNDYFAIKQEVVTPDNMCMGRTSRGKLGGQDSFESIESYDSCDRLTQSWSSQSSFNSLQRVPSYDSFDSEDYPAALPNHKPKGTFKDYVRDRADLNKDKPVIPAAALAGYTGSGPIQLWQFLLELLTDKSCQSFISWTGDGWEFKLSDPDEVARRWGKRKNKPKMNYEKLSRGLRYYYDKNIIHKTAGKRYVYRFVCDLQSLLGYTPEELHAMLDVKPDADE
# RUNX1 [2] = biological target: RUNX1 (UniProt Q01196); assay: RUNX1 binding intensity (PBM fluorescence), RUNX1 alone (arbitrary fluorescence units); higher = stronger binding; details: RUNX1 concentration 2 nM; ETS1 concentration 0 nM
# RUNX1, sequence (Q01196 whole entry): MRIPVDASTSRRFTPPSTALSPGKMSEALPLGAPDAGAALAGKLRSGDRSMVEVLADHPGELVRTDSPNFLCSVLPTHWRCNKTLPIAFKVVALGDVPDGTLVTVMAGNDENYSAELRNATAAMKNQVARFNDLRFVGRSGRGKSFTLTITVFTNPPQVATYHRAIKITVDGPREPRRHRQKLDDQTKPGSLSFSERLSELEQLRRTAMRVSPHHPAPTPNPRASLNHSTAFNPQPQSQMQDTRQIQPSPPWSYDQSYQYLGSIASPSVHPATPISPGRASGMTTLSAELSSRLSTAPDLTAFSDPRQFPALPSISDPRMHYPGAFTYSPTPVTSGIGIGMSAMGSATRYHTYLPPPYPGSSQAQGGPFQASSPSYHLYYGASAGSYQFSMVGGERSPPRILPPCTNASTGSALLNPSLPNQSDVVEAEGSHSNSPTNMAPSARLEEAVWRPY
# Method: (§1)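 Cooperative gcPBM on 36-bp genomic probes with neighbouring ETS1 and RUNX1 sites. Recombinant human RUNX1 (2 nM) was incubated alone or with ETS1 (25 nM) and detected with anti-RUNX1 antibody plus Alexa488 secondary. Values are medians over 4 replicate spots; the RUNX1+ETS1 data were normalised to the RUNX1-only data. The probes sit in constant array flanks that are not printed.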
# ETS1 [3] = biological target: T1, ETS1; assay: ETS1 binding intensity (PBM fluorescence) in presence of RUNX1, normalised to ETS1-only experiment (arbitrary fluorescence units); higher = stronger binding; details: ETS1 concentration 1 nM; RUNX1 concentration 25 nM
# RUNX1 [4] = biological target: RUNX1 (UniProt Q01196); assay: RUNX1 binding intensity (PBM fluorescence) in presence of ETS1, normalised to RUNX1-only experiment (arbitrary fluorescence units); higher = stronger binding; details: RUNX1 concentration 2 nM; ETS1 concentration 25 nM
# Method: as §1
# 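Wherever RUNX1 binding intensity (PBM fluorescence) in presence of ETS1, normalised to RUNX1-only experiment is given: Full-length recombinant human ETS1 or RUNX1 bound to double-stranded 36-bp genomic probes on microarrays, detected by protein-specific primary antibody and Alexa488 secondary, spot fluorescence as median of four replicate spots.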
# 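Wherever RUNX1 binding intensity (PBM fluorescence), RUNX1 alone is given: Full-length recombinant human RUNX1 bound to double-stranded 36-bp genomic probes on a high-density microarray, scored as Alexa488 fluorescence per spot via anti-RUNX1 antibody, median of four replicate spots.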
sequence,measurement,setting,value
CTCTAGAGGCTTCCTGCCCAACCACCAAGAAAAAGC,ETS1 binding intensity,ETS1 [1],598
same,RUNX1 binding intensity,RUNX1 [2],817
same,ETS1 binding intensity,ETS1 [3],668
same,RUNX1 binding intensity,RUNX1 [4],1180
GCCCCCGGAAGCTGTCGCCCCGTGCGGTGTGTGCTG,ETS1 binding intensity,ETS1 [1],1600
same,RUNX1 binding intensity,RUNX1 [2],787
same,ETS1 binding intensity,ETS1 [3],2000
same,RUNX1 binding intensity,RUNX1 [4],1330
CTGTCTGCTTCCCGTGGCCAGCCCTGACCGCGGCCC,ETS1 binding intensity,ETS1 [1],351
same,RUNX1 binding intensity,RUNX1 [2],1060
same,ETS1 binding intensity,ETS1 [3],621
same,RUNX1 binding intensity,RUNX1 [4],1430
AACCTAGAAAAGGAAGCTGCGGTTTTTCAGGGTATG,ETS1 binding intensity,ETS1 [1],697
same,RUNX1 binding intensity,RUNX1 [2],8830
same,ETS1 binding intensity,ETS1 [3],6430
same,RUNX1 binding intensity,RUNX1 [4],12300
GAGGACTTCCGGGTGCGTGTGATATCTGCGGGCCCG,ETS1 binding intensity,ETS1 [1],802
same,RUNX1 binding intensity,RUNX1 [2],703
same,ETS1 binding intensity,ETS1 [3],793
same,RUNX1 binding intensity,RUNX1 [4],2110
ATGGCGAAGCAGGATGCCCTCAACCCACATACGGCA,ETS1 binding intensity,ETS1 [1],638
same,RUNX1 binding intensity,RUNX1 [2],1010
same,ETS1 binding intensity,ETS1 [3],927
same,RUNX1 binding intensity,RUNX1 [4],1000
AGTCTAACCAACAAAGGATGTGGTAGGTAAAAGGTT,ETS1 binding intensity,ETS1 [1],1250
same,RUNX1 binding intensity,RUNX1 [2],834
same,ETS1 binding intensity,ETS1 [3],2640
same,RUNX1 binding intensity,RUNX1 [4],959
ACTGGCTTCACTTCCTCCGCGGTTCCTCGGAGCCGC,ETS1 binding intensity,ETS1 [1],497
same,RUNX1 binding intensity,RUNX1 [2],917
same,ETS1 binding intensity,ETS1 [3],514
same,RUNX1 binding intensity,RUNX1 [4],1730
ACTCGGGAATGTCCGGTCGTGGTAAGCAGGGTGGCA,ETS1 binding intensity,ETS1 [1],516
same,RUNX1 binding intensity,RUNX1 [2],803
same,ETS1 binding intensity,ETS1 [3],529
same,RUNX1 binding intensity,RUNX1 [4],1680
CACCAGGACGCAACAGGAAACCACAAAGGCCTGAGA,ETS1 binding intensity,ETS1 [1],2390
same,RUNX1 binding intensity,RUNX1 [2],2660
same,ETS1 binding intensity,ETS1 [3],6500
same,RUNX1 binding intensity,RUNX1 [4],5270
GACTTCCTGTTGAAGATTGGCCTCTGCGGTACCACG,ETS1 binding intensity,ETS1 [1],951
same,RUNX1 binding intensity,RUNX1 [2],2700
same,ETS1 binding intensity,ETS1 [3],2350
same,RUNX1 binding intensity,RUNX1 [4],9740
GCATCATCACTTCCTGTTGTGGGCAGTCGTTGCCTG,ETS1 binding intensity,ETS1 [1],3300
same,RUNX1 binding intensity,RUNX1 [2],843
same,ETS1 binding intensity,ETS1 [3],5100
same,RUNX1 binding intensity,RUNX1 [4],2360
AGGGAAGCAGGAAGTGACTGCGGGAGTGGAGCCGGC,ETS1 binding intensity,ETS1 [1],3920
same,RUNX1 binding intensity,RUNX1 [2],677
same,ETS1 binding intensity,ETS1 [3],3540
same,RUNX1 binding intensity,RUNX1 [4],1080
AACACCACTTCCTACTGTGAAACCACACTGTATTTG,ETS1 binding intensity,ETS1 [1],456
same,RUNX1 binding intensity,RUNX1 [2],1200
same,ETS1 binding intensity,ETS1 [3],588
same,RUNX1 binding intensity,RUNX1 [4],2980
CCCGTTCTCCGGAAGTGCGCGGGTTGGAGCTGAAGC,ETS1 binding intensity,ETS1 [1],4390
same,RUNX1 binding intensity,RUNX1 [2],760
same,ETS1 binding intensity,ETS1 [3],5690
same,RUNX1 binding intensity,RUNX1 [4],1600
TTTTTAAGGTCAGGATGTGGGCACATCTAAGGGGCA,ETS1 binding intensity,ETS1 [1],1330
same,RUNX1 binding intensity,RUNX1 [2],816
same,ETS1 binding intensity,ETS1 [3],1730
same,RUNX1 binding intensity,RUNX1 [4],1370
CTGCTGACCAAAACAGGATGTGGTCTACACAAAGTG,ETS1 binding intensity,ETS1 [1],10300
same,RUNX1 binding intensity,RUNX1 [2],800
same,ETS1 binding intensity,ETS1 [3],36600
same,RUNX1 binding intensity,RUNX1 [4],3500
TAAGAGATTTCCTGTAAAGGTAACCACCAGCAAAGA,ETS1 binding intensity,ETS1 [1],522
same,RUNX1 binding intensity,RUNX1 [2],721
same,ETS1 binding intensity,ETS1 [3],714
same,RUNX1 binding intensity,RUNX1 [4],1230
TGTCGTACATTTCCGCCTTGTGGGCACAATCTGATT,ETS1 binding intensity,ETS1 [1],965
same,RUNX1 binding intensity,RUNX1 [2],971
same,ETS1 binding intensity,ETS1 [3],1280
same,RUNX1 binding intensity,RUNX1 [4],1950
GGCTTCCGGCGGGGTACCCTCCTCTGTGGGCGGGGC,ETS1 binding intensity,ETS1 [1],563
same,RUNX1 binding intensity,RUNX1 [2],841
same,ETS1 binding intensity,ETS1 [3],572
same,RUNX1 binding intensity,RUNX1 [4],1750
CAGGGTGTCGGCTTCCGGCGGTTGCCCACTTTCGGC,ETS1 binding intensity,ETS1 [1],1100
same,RUNX1 binding intensity,RUNX1 [2],763
same,ETS1 binding intensity,ETS1 [3],1090
same,RUNX1 binding intensity,RUNX1 [4],1790
TGCCGCGGATACCCAGCCAGCGGCAGTGCGGTTAAC,ETS1 binding intensity,ETS1 [1],349
same,RUNX1 binding intensity,RUNX1 [2],1140
same,ETS1 binding intensity,ETS1 [3],955
same,RUNX1 binding intensity,RUNX1 [4],1210
ACAAGGAGGAAAAGGAAATGAACCACGAATAGCAAA,ETS1 binding intensity,ETS1 [1],1220
same,RUNX1 binding intensity,RUNX1 [2],817
same,ETS1 binding intensity,ETS1 [3],1160
same,RUNX1 binding intensity,RUNX1 [4],948
